# Compound activity (PubChem)
# A selection: hits, their analogues and other compounds. The true share with any hit is near 11%.
# USP30 block: inhibitors of human USP30 deubiquitinase. Ubiquitin carboxyl-terminal hydrolase 30 (Homo sapiens), Q70CQ3. purified USP30, Ub-rhodamine cleavage fluorescence. inhibition, % at 25 µM. 47,000 compounds, 5.3% hits. AID 1645860, 2021
# USP28 block: inhibitors of human USP28 deubiquitinase; Ubiquitin carboxyl-terminal hydrolase 28 (Homo sapiens), Q96RU2; purified USP28, Ub-rhodamine cleavage fluorescence, 30 min; inhibition, % at 25 µM; 47,000 compounds, 3% hits; AID 1645857, 2021
# USP17 inh: inhibitors of human USP17 deubiquitinase; purified USP17, Ub-rhodamine cleavage fluorescence, 3 h; 47,000 compounds, 6.5% hits; inhibition, % at 50 µM
# Target sequence (A8MUK1 whole entry, looked up): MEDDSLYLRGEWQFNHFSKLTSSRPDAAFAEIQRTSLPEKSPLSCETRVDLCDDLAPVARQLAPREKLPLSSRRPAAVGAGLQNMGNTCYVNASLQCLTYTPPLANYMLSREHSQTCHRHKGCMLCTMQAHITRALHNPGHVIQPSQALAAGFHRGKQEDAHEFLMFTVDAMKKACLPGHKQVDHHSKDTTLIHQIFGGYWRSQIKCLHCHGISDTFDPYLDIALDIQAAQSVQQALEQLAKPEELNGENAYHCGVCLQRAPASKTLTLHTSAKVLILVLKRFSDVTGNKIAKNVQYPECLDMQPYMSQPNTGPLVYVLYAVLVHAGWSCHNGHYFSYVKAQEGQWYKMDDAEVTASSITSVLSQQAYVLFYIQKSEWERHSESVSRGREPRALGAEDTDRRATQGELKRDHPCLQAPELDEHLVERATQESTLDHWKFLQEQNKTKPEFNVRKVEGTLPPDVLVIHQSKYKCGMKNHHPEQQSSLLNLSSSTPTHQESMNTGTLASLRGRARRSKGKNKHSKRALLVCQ
# OTUD3 inh: inhibitors of human OTUD3 deubiquitinase. 47,000 compounds, 0.7% hits. purified OTUD3, Ub-rhodamine fluorescence, 2 h. AID 1645858, 2021. OTU domain-containing protein 3 (Homo sapiens), Q5T2D3. inhibition, % at 25 µM
# * = called active by the depositor; . = not tested or not shown. Cut-off read from the data, not from the text of the source: active = inhibition above about 30%; inactive = the rest.
SMILES,USP30 block,USP28 block,USP17 inh,OTUD3 inh
CN(C(=O)c1cc2ccccc2oc1=O)C1CCS(=O)(=O)C1 (stereo not drawn),16,10,17,13
O=C(NCc1ccc(-c2nc3cnccc3o2)cc1)c1cc2ccccc2o1,-14,0,81*,-6
Cc1cccc(-n2ncc(C(=O)N3CCc4ccccc43)c2-n2cccc2)c1,42*,19,15,17
O=C(COc1nsnc1N1CCOCC1)Nc1ccc(F)c(F)c1,57*,13,3,2
Cc1ccc(NC(=O)c2nnc(C3CCCN3C(=O)C3CCC3)s2)cc1 (stereo not drawn),33*,15,14,21
CC(Sc1n[nH]c2nc3ccccc3n12)C(=O)Nc1ccc2c(c1)OCCO2 (stereo not drawn),-9,26,39*,34*
COc1ccc(C(=O)Nc2ccc(-c3nc4ncccc4o3)cc2)cc1Br,26,21,32*,18
COc1ccc(NC(=O)c2nnn(-c3ccccc3)c2C)cc1OC,0,56*,-4,-4
Cc1ccc(NS(=O)(=O)c2cc(C(=O)NCc3cccnc3)ccc2C)cc1,0,-5,-12,-6
O=C(NC1CCCCC1)N1CCCCC1c1nncn1CC1CC1 (stereo not drawn),9,12,5,12
Cc1ccc(C(=O)O)cc1NC(=O)C(Sc1cccc(NC(=O)c2ccccc2C)c1)c1ccccc1 (stereo not drawn),78*,55*,92*,49*
CCOC(=O)c1cnc(Nc2ccc(F)c(Cl)c2)c2ccccc12,18,7,44*,19
COCCCNC(=O)c1ccc(N2CCOc3ccccc32)s1,-18,-13,-5,-11
O=C(Cn1cncc(C(=O)NC2CCCC2)c1=O)Nc1cccc(F)c1,0,-4,82*,-3
CCCCN1CCN(c2ccc3c(c2)CCC3)C1=O,-1,8,4,-3
Cc1c(C(=O)Nc2ccccc2F)nnn1-c1cccc(F)c1,-3,27,2,-7
Cc1cccc(C(=O)Nc2c(C(=O)NCc3ccccn3)[nH]c3ccccc23)c1,-26,-17,-19,-17
CN(C)c1ccc(/C=N/NC(=O)c2ccc(Cl)cc2)cc1,23,-2,88*,-8
COc1ccc(-c2noc(-c3ccc(OCC(=O)NCc4ccccc4OC)cc3)n2)cc1,-36,-8,0,-9
O=C(NCc1ccco1)c1ccc2c(=O)n(Cc3ccco3)c(=O)[nH]c2c1,-22,20,40*,15
O=C(Nc1ccc(F)cc1)c1ccc2c(c1)C1C3CCC(C3)C1C(c1ccccc1)N2 (stereo not drawn),32*,3,2,-7
Cc1cccc(NC(=O)c2nc3c(=O)[nH]c4cc(C)ccc4n3n2)c1,-174,-11,35*,-25
CCCCN(c1ccccc1)S(=O)(=O)c1cccc(C(=O)Nc2ccc(NC(C)=O)cc2)c1,-19,-3,-5,-6
Cc1nccc(-c2ccc3c(c2)OCO3)n1,-63,1,5,0
COc1ccc(CCN(C)c2ncnc3c2[nH]c2ccccc23)cc1OC,-17,-7,0,-2
SMILES,USP30 block,USP28 block,USP17 inh,OTUD3 inh
COc1ccc(C(=O)NCCn2ccc3ccccc32)cc1,-58,-15,-24,-23
CN(C(=O)COc1nsnc1N1CCOCC1)c1ccccc1,16,1,9,7
Cn1c(CNc2ccc(F)cc2)nnc1SCC(=O)Nc1cccc2ccccc12,21,29,1,1
Cc1cccc(C(=O)OC2CCCN(C)C2)c1C (stereo not drawn),15,12,-1,7
O=C(COc1ccccc1)N1CCC2(CC1)NC(=O)N(Cc1ccc(F)cc1)C2=O,-10,-6,.,-3
O=C(Cn1c(=O)n(Cc2ccc3c(c2)OCO3)c(=O)c2ncccc21)NCc1ccccc1,85*,62*,76*,44*
O=C(CN1C=NC2=NS(=O)(=O)c3ccccc3N21)Nc1cc(F)ccc1F,18,10,76*,12
CCc1ccc(OCC(=O)N(C)Cc2cc(=O)[nH]c3ccccc23)cc1,14,7,17,6
CC(C(=O)NCc1ccc2c(c1)OCO2)N1CCN(c2ccc(O)cc2)CC1 (stereo not drawn),23,30,73*,15
Cn1c2ccccc2c(=O)c2c(=O)n(-c3ccccc3)c(-c3ccc(Cl)cc3)nc21,27,16,19,16
Cc1cc(S(N)(=O)=O)cc(NC(=O)c2cccc(N3CCCC3=O)c2)c1C,-16,-8,-8,-4
CC(=O)N1CCN(S(=O)(=O)c2ccc(Cl)cc2)CC2(CNC(=O)C2)C1 (stereo not drawn),25,10,5,12
COC(=O)c1ccc(CSc2nnc(CNC(=O)COc3ccc(Cl)cc3)o2)o1,-10,-7,-15,-10
Cc1ccc(-c2nc(N3CCCC(O)C3)ncc2-c2cnccn2)s1 (stereo not drawn),-139,-24,73*,-27
Cc1cc(C)nc(N2CCC(C(=O)NCc3cccc(Cl)c3)CC2)n1,6,7,-44,5
CCOc1ccc(NC(=O)c2nc3c(=O)[nH]c4cc(C)ccc4n3n2)cc1,-134,-41,54*,-31
CN1[C@@H](CCC(=O)Nc2ccccc2)CNC(=O)[C@@H]2[C@H]1CCN2Cc1ncc[nH]1,-11,5,-34,2
CC1CCC(Nc2ncnc3c2CN(C2CCNC2)C(=O)CN3C)CC1 (stereo not drawn),3,18,-20,13
CC(=O)N1Cc2ccccc2OC2(CCCN(Cc3ccccn3)C2)C1 (stereo not drawn),-3,-5,1,4
Cc1ccc2nc(CCc3ccc(NS(=O)(=O)c4cccc(Cl)c4)cc3)[nH]c2c1,0,37*,12,-10
CCc1nc(SCCO)c2oc3ccccc3c2n1,-13,-4,-4,-7
COc1ccc(C(=O)N2CCn3c(nnc3C(C)C)C2)c(OC)n1,7,3,7,4
O=C(Cn1c(=O)c2ccccc2n(CC(=O)Nc2cc(Cl)cc(Cl)c2)c1=O)NCc1ccco1,40*,17,30,12
O=C(Nc1ccccc1-c1cnn(-c2ccccc2)c1)c1ccccc1Cl,41*,20,.,7
Cc1ccc(C(=O)Nc2cnc(N3CCOCC3)nc2)cc1C,5,40*,-4,0
COc1ccc2[nH]c3c(c2c1)CCN1C(=O)N([C@@H](C)C(=O)NCc2ccccc2OC)C(=O)[C@]31C,-27,-3,-8,-12
